Assay results from PubChem BioAssay.
The source made the active and inactive calls.

Legend:
[1] = small molecules captured by biotinylated probe aFSTL3 – biochemical, small-molecule microarray, fluorescence 635/667, stem cell growth factor project, primary screen (AID 1064); details: higher = more signal;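 also: measures binding of the biotinylated anti-FSTL3 antibody to printed compounds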
[2] = binders from COS7 lysate, DM2A8 probe, primary screen, torsin A project, cell lysate, small-molecule microarray, fluorescence 635/667 (AID 1065); details: higher = more signal, COS7 lysate expressing mutant human TOR1A
[3] = small molecules captured by biotinylated probe aFGF2 – biochemical, small-molecule microarray, fluorescence 635/667, stem cell growth factor project, primary screen (AID 1067); details: higher = more signal;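 also: measures binding of biotinylated aFGF2 protein to printed compounds on slides; z-score merges feature fluorescence and signal-to-noise across triplicate slides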
[4] = small molecules captured by biotinylated probe aFGF10 – biochemical, small-molecule microarray, fluorescence 635/667, stem cell growth factor project, primary screen (AID 1071); details: higher = more signal;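 also: score merges 667 nm spot intensity and signal to noise from triplicate slides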
[5] = target: Neurogenic locus notch homolog protein 2 (Homo sapiens) (UniProt Q04721); test: small molecules binding Notch2 protein – biochemical, small-molecule microarray, 635 nm fluorescence, stem cell growth factors, primary screen (AID 1073); details: higher = more signal
Sequence of Neurogenic locus notch homolog protein 2 (Homo sapiens) (Q04721 whole entry, looked up, canonical isoform): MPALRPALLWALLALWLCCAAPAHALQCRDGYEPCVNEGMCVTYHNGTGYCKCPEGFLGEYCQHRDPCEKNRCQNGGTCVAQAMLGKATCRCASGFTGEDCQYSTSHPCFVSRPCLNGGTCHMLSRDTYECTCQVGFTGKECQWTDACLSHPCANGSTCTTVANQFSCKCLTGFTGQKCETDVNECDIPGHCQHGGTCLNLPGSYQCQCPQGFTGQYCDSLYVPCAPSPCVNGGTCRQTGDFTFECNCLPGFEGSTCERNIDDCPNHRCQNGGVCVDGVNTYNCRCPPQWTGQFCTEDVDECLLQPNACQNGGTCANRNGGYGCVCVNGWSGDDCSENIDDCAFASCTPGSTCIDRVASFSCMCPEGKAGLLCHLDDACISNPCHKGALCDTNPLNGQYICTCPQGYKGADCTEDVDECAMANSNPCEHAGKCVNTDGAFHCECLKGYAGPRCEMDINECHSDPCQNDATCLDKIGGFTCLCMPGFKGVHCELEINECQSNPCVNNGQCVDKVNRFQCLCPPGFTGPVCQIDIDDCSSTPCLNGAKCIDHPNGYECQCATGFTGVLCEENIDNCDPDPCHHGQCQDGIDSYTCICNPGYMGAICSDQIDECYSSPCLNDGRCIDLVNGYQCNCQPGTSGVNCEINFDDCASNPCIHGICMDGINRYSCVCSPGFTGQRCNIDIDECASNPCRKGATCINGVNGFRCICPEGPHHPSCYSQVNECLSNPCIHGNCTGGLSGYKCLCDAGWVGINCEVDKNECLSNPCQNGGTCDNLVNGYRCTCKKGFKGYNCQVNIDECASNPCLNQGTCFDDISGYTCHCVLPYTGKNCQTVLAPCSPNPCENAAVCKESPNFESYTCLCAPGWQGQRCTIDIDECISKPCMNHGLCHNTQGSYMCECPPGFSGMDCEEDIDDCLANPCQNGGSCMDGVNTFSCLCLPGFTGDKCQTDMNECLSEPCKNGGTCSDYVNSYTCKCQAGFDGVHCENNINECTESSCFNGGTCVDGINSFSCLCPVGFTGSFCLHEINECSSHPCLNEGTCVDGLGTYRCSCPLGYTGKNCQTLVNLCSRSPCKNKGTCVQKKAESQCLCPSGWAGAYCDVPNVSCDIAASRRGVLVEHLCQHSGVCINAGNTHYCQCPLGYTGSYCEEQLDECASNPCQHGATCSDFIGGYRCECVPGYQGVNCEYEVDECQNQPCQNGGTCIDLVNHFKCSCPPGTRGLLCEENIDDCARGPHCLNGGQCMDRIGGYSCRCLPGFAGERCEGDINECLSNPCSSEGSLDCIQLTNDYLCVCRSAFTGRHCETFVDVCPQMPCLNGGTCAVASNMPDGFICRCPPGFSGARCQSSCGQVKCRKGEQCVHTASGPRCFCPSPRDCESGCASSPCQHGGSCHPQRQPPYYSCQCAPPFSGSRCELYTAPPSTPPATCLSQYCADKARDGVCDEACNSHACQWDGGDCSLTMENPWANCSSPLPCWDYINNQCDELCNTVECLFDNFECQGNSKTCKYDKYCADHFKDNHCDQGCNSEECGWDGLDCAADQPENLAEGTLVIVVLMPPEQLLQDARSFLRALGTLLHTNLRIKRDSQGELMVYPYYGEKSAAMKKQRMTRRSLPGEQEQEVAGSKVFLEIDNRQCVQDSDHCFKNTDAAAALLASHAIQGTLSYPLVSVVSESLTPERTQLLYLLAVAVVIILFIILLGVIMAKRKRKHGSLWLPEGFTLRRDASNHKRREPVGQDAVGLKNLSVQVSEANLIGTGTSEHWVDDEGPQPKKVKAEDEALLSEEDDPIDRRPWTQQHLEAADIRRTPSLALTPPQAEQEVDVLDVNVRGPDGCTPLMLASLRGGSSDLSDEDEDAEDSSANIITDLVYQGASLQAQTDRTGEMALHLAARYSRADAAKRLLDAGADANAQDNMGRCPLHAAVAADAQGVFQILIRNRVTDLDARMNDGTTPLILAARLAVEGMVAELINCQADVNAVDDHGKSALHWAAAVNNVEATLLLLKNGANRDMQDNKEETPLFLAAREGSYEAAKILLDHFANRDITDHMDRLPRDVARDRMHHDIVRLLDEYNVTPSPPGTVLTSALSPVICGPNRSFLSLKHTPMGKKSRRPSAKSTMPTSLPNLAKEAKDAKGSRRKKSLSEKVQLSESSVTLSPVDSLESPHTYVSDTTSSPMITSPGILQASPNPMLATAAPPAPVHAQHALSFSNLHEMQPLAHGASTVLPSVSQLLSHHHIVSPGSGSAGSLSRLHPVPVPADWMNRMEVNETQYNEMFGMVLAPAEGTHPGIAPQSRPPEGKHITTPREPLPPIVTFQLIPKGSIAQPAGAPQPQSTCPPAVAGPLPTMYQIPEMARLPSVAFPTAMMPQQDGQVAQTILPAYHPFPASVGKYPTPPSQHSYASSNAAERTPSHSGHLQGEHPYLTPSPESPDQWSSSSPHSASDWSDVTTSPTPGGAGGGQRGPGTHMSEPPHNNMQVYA

[6] = target: Pro-neuregulin-1, membrane-bound isoform (Homo sapiens) (UniProt Q02297); test: small molecules binding neuregulin-1 protein – biochemical, small-molecule microarray, fluorescence 635/667, psychiatric disease protein project, primary screen (AID 1075); details: NRG1 binding, 635 nm fluorescence, higher = more signal;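 also: score combines 667 nm spot fluorescence with signal to noise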
Sequence of Pro-neuregulin-1, membrane-bound isoform (Homo sapiens) (Q02297 whole entry, looked up, the tested form may be a part, canonical isoform): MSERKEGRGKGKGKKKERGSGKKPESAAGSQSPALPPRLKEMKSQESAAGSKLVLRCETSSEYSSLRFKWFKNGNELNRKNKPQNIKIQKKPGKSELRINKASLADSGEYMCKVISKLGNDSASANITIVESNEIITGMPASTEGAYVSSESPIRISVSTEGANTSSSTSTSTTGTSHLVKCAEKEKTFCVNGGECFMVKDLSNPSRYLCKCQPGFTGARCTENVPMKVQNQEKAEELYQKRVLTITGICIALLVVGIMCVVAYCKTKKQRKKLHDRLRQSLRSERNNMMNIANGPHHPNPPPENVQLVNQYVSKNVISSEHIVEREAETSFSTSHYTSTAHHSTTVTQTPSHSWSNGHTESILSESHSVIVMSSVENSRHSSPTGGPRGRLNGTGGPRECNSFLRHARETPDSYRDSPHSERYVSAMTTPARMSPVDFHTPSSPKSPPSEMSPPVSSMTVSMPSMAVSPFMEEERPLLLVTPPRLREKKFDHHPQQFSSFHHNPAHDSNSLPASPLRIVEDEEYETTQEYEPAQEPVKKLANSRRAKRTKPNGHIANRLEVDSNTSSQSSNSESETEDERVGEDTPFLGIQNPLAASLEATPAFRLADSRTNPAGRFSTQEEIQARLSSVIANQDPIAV

[7] = test system: Neuregulin-1 EGF-like domain; test: small molecules binding NRG1 EGF domain – biochemical, small-molecule microarray, 635 nm fluorescence, primary screen (AID 1081); details: higher = more signal;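 also: binding of the protein to compounds printed on small-molecule microarray slides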
[8] = FRG1 expression reporter modulators in myotubes – cell-based, C2C12 myotubes, firefly/Renilla luciferase, luminescence, FRG1 inhibition for FSHD, primary screen (AID 1084); details: FRG1 promoter luciferase, higher = more signal, called active from +8 up or from −8 down
[9] = small molecules captured by biotinylated probe aFST – biochemical, small-molecule microarray, fluorescence 635/667, stem cell growth factor project, primary screen (AID 1086); details: higher = more signal;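 also: score merges 667 nm fluorescence with signal-to-noise of each printed compound spot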
[10] = binders of probe aHhip on microarray, primary screen, stem cell growth factor project, biochemical, small-molecule microarray, fluorescence 635/667 (AID 1087); details: higher = more signal;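 also: score merges spot fluorescence at 667nm with spot signal to noise ratio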

Compound | composite z-score [1] | composite z-score [2] | composite z-score [3] | composite z-score [4] | composite z-score [5] | composite z-score [6] | composite z-score [7] | z-score [8] | composite z-score [9] | composite z-score [10]
Cc1ccccc1C(O)C1C=CC2C(=O)N(c3ccccc3)C(=O)C2N1Nc1ccc(C#N)cc1 (stereo not given) | 0.834 | 1.46 | 0.429 | 1.15 | 1.63 | 1.91 | 1.25 | -1.25 (inactive) | 1.96 | -0.111
COC(=O)c1ccc(C#CC(NP(=O)(c2ccccc2)c2ccccc2)c2ccccc2)cc1 (stereo not given) | 0.301 | -0.214 | -0.108 | 0.182 | 1.87 | 1.68 | 1.36 | -0.131 (inactive) | 1.34 | 2.35
CC(C)C[C@@H]1NC(=O)[C@H](CC(C)C)NC(=O)[C@@]23C(=O)N[C@@H](Cc4ccccc4)C2[C@H](C)[C@@]2(C)O[C@H]2C3/C=C/CC/C=C/CNC1=O (stereo not given in full) | -0.3 | -0.135 | -0.0805 | 0.278 | 0.242 | 0.603 | 1 | -0.298 (inactive) | 0.0226 | -0.201
C[C@@H]1CC[C@H]2C(=O)N3[C@@H](CC[C@@H](C)[C@@H]3c3cccc(N4CCOCC4)c3)C(=O)N2[C@H]1c1cccc(N2CCOCC2)c1 | 0.0943 | 0.378 | -0.166 | 0.616 | 0.92 | 0.414 | 1.1 | -0.531 (inactive) | 0.619 | 1.3
C=C(CCCC)C(=O)CC[C@@H](OC(C)=O)c1ccccc1OCCO | 0.286 | 0.844 | -0.177 | -0.34 | -0.975 | -0.52 | -0.37 | -2.26 (inactive) | -0.488 | -0.0645
COCCOC(=O)N1C(=O)[C@@]2(c3cc(C#CC4=CCCCC4)ccc31)[C@H](c1ccc(O)cc1)N1[C@H](c3ccccc3)[C@H](c3ccccc3)OC(=O)[C@H]1[C@@H]2C(=O)N1CCCCCCC1 | 2.57 | -0.264 | -0.06 | 0.0509 | 0.521 | 0.292 | 0.359 | 0.0812 (inactive) | 0.547 | 0.294
C[N+](C)(C)CCCC[C@@H]1NC(=O)[C@H]2C[C@@H](C(=O)NCc3ccc(F)cc3)[C@@H](c3cccc(OCCO)c3)N2C1=O | 0.466 | 1.02 | -0.149 | -0.579 | -0.607 | 0.594 | 1.22 | 0.106 (inactive) | 0.231 | 0.0176
C=C(C)[C@@H]1CC=C(C(O)C2C=CC3C(=O)NC(=O)C3N2Nc2ccccn2)CC1 (stereo not given in full) | 0.541 | 1.27 | 0.0127 | 1.07 | 1.61 | 1.36 | 1.35 | 1.65 (inactive) | 1.5 | 0.0524
O=C(CS)NCCCCCCNC(=O)[C@@H]1C[C@@H]2C(=O)N[C@@H](Cc3ccccc3)C(=O)N2[C@@H]1c1ccc(O)cc1 | 0.0737 | 1.09 | -0.083 | 0.922 | 0.412 | 1.23 | 1.41 | 1.21 (inactive) | 0.245 | 0.0373
COC(=O)[C@H]1[C@@H]2COc3ccccc3[C@H]2N[C@H]1C(=O)OC | -0.241 | -0.0479 | -0.139 | 0.255 | 0.419 | 0.281 | 0.428 | 0.44 (inactive) | 0.168 | -0.189
CC(C)[Si]1(C(C)C)O[C@@H](c2ccccc2)c2cc(C3CC3)nc(-c3ccc(Oc4ccccc4)cc3)c21 | 0.0382 | 0.0357 | -0.119 | -0.772 | -0.304 | -0.46 | -0.985 | -0.895 (inactive) | -0.148 | -0.0074
C[C@@H]1C=CCC(=O)OC[C@H]2O[C@@H](C=C[C@@H]2O)[C@H](C)C=CCC(=O)OC[C@H]2O[C@H]1C=C[C@@H]2O | -0.663 | 0.919 | -0.113 | 0.526 | 0.16 | -0.0241 | 0.567 | -0.274 (inactive) | 0.0915 | 0.346
C=C[C@H](OC)[C@@H](OC(=O)Nc1ccc(SC)cc1)c1ccc(O)c(F)c1 | -0.0125 | -0.22 | -0.0493 | 0.2 | 0.474 | 0.756 | 1.03 | 4.46 (inactive) | -0.212 | 0.109
CC(C)C[C@@H]1NC(=O)[C@H]2C[C@@H](C(=O)NCCCCCC[N+](C)(C)C)[C@@H](c3ccc(O)cc3)N2C1=O | -0.332 | 0.64 | -0.189 | -0.615 | -0.471 | 1.77 | 1.41 | 2.82 (inactive) | 0.0716 | -0.0994
CC(C)[C@H]1NC(=O)[C@@]23C(=O)N[C@@H](Cc4ccccc4)C2[C@H](C)[C@@]2(C)O[C@H]2C3/C=C/C/C=C\CNC(=O)[C@H](C)NC1=O (stereo not given in full) | 0.11 | -0.663 | -0.164 | 0.51 | -1.59 | -0.967 | 0.754 | 0.194 (inactive) | -0.367 | -0.399
CCOC(=O)C[C@H]1[C@H](OC(=O)Cc2ccc3c(c2)OCO3)[C@@H](NC(=O)c2ccc3ccccc3c2)c2cc(OCCCO)ccc2N1C(=O)Cc1ccc(OC)cc1 | -0.0089 | 0.237 | -0.0239 | 0.546 | 0.947 | 0.759 | 0.358 | -1.63 (inactive) | 0.533 | 0.0274
O=C1c2ccccc2[C@](Cc2ccccc2I)(C(=O)O)[C@H](c2ccc(CO)cc2)N1C1CCCCC1 | 0.007 | 0.297 | 0.0545 | 1.06 | 1.56 | 1.22 | 1.32 | 0.287 (inactive) | 0.892 | 0.011

Compound | composite z-score [1] | composite z-score [2] | composite z-score [3] | composite z-score [4] | composite z-score [5] | composite z-score [6] | composite z-score [7] | z-score [8] | composite z-score [9] | composite z-score [10]
O=C1OCC=C[C@H]2OC34C=CCN(Cc5ccccc5)C(=O)[C@H]3N(CCO)C(=O)[C@@H]4[C@@H]12 (stereo not given in full) | 0.322 | -0.0397 | -0.149 | -0.387 | -0.338 | 2.05 | 0.699 | -0.019 (inactive) | -0.331 | -0.236
CCCCCCc1nc(C2CC2)c(C)c2c1[Si](C(C)C)(C(C)C)OC2 | 0.411 | 0.159 | -0.167 | -0.588 | -0.923 | -0.322 | -0.629 | -0.139 (inactive) | -0.266 | -0.0672
Cc1ccc(S(=O)(=O)N[C@H]2COC(=O)CC=C[C@H](C)COC(=O)N[C@@H](C)C(=O)CC=C[C@@H]2C)cc1 | -0.667 | 1.16 | -0.22 | 0.168 | -0.0113 | -0.195 | 0.527 | 0.502 (inactive) | 0.0218 | 0.0053
CCN1C(C)=C(C(=O)OC)[C@@H](c2ccccc2)N2C(=O)[C@@]3(C(=O)OC)O[C@@]12[C@@H]1C(=O)N(C)C(=O)[C@@H]13 | -0.217 | 0.139 | -0.0125 | 0.735 | 0.949 | 0.825 | 1.18 | -1.36 (inactive) | 0.264 | -0.0994
O=C1OCCC/C=C\[C@H]2OC34C=CCN(CCN5CCOCC5)C(=O)[C@H]3N(CCCCCO)C(=O)[C@@H]4C12 (stereo not given in full) | -0.0623 | -0.658 | -0.174 | -0.156 | -0.822 | -0.179 | 0.65 | 1.48 (inactive) | -0.676 | -0.226
COc1cc([C@@H]2N[C@H](C(=O)O)Cc3c2[nH]c2ccccc32)cc(OC)c1OC | -0.534 | 0.55 | -0.0806 | 0.28 | 0.507 | 0.0318 | -0.205 | -0.643 (inactive) | -0.134 | 0.338
C=CC[C@]1(C(=O)O)N=C(c2ccc(OCCCO)cc2)O[C@H]1c1ccccc1 | 1.03 | -0.269 | -0.0985 | -0.2 | -0.0704 | 1.87 | 1.12 | 0.197 (inactive) | 0.0226 | -0.169
N#Cc1ccc(NN2C(C(O)CCc3ccccc3)C=CC3C(=O)N(c4ccccc4)C(=O)C32)cc1 (stereo not given) | 0.681 | 0.936 | 0.078 | -0.0011 | 1.62 | 1.17 | 1 | -1.22 (inactive) | 1.02 | -0.177
O=C1C2C=CC(C(O)C#Cc3ccccc3)N(Nc3ccccc3)C2C(=O)N1c1ccccc1 (stereo not given) | 0.532 | -0.17 | -0.0316 | 0.208 | 1.46 | 1.74 | 1.24 | 0.818 (inactive) | 0.246 | -0.226
[N-]=[N+]=NCc1ccccc1C[C@]1(C(=O)N2CCCCC2)N=C(c2ccc(OCCCO)cc2)O[C@H]1c1ccccc1CN=[N+]=[N-] | -0.0017 | 0.759 | 0.0342 | 0.765 | 0.776 | 1.63 | 1.19 | -1.62 (inactive) | 1.29 | 0.142
C#CCCCON=C1C[C@@H](O)[C@@H](O)[C@@H]2[C@@H]3C(=O)N(Cc4ccc5c(c4)OCO5)C(=O)[C@@H]3CC[C@H]12 | -0.264 | 0.933 | -0.0533 | 0.716 | 0.624 | 0.662 | 0.695 | 0.523 (inactive) | -0.0042 | -0.342
CC(=O)NCCCC[C@@H]1NC(=O)[C@@H]2C[C@H](C(=O)NCCCCCNC(=O)CS)[C@H](c3ccc(O)cc3)N2C1=O | 0.123 | -0.383 | -0.226 | -1.38 | -0.83 | 0.0942 | 1.15 | -1.14 (inactive) | -0.735 | -0.388
COc1ccc([C@H]2C[C@H]3C(Br)=C[C@]2(OC)C(=O)[C@]32CO2)cc1 | -0.207 | -0.187 | -0.0563 | 1.02 | -0.203 | -0.228 | -0.0338 | 0.926 (inactive) | 0.198 | 0.0722
COc1ccc([Si](C)(C)[C@H]2[C@H](CC(=O)N(CCO)Cc3ccccc3)O[C@@]3(C(=O)N(C)c4ccccc43)[C@@H]2C)cc1 | -0.412 | 0.919 | 0.0248 | 0.877 | -0.0546 | 0.67 | 0.938 | -1.39 (inactive) | 0.291 | -0.21
CC[C@@H]1C=C(C(=O)O)[C@H](c2ccccc2)N1S(=O)(=O)c1ccc([N+](=O)[O-])cc1 | 0.0455 | -0.0271 | -0.0669 | 0.223 | 0.989 | 1.86 | 1.08 | -2.22 (inactive) | 0.13 | -0.0831
COC(=O)C(CC#Cc1ccc2c(c1)[C@]1(C(=O)N2)[C@H](C(=O)N2CCCCCCC2)[C@H]2C(=O)O[C@H](c3ccccc3)[C@H](c3ccccc3)N2[C@@H]1c1ccc(O)cc1)C(=O)OC | 0.565 | -1.17 | -0.167 | -0.542 | -1.07 | -0.712 | -0.466 | 1.65 (inactive) | -0.137 | -0.306
